From PubChem BioAssay
Values without a mark were called inactive. No rule for the calls is given here.

Biological target: Pantothenate synthetase (Mycobacterium tuberculosis (strain ATCC 25618 / H37Rv)) (UniProt P9WIL5)
Test: Coupled enzyme confirmation of inhibitors against recombinant Mtb PanC (AID 375);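 also: 0% = full reaction with vehicle and 100% = no enzyme background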
Details: coupled enzyme assay; at 10 µM, hits give high values

Chain of Pantothenate synthetase (Mycobacterium tuberculosis (strain ATCC 25618 / H37Rv)) (P9WIL5 whole entry, looked up): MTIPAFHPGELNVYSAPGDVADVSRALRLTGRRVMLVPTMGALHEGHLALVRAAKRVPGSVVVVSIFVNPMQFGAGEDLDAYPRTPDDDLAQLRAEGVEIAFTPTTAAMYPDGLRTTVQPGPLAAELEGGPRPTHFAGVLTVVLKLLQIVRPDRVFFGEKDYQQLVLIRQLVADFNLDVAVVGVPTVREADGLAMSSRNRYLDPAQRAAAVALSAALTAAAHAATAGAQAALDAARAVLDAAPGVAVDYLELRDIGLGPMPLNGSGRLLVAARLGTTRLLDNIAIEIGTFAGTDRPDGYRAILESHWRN

Row | Structure (SMILES) | inhibition [%]
1 | CC(=O)c1cccc(NC(=O)NCc2ccco2)c1 | 0
2 | CC1CCN(S(=O)(=O)c2cn(CC(=O)N3CCN(C)CC3)c(=O)c3ccccc23)CC1 | 4
3 | CCOC(=O)C1=C(CC)Nc2ccccc2N=C1NC(=O)Cn1cnc2ccccc2c1=O | 0
4 | Cc1cc(O)c(NC(=O)c2ccc(Br)o2)cc1C | 11
5 | Cc1cccc(OCCCC(=O)O)c1 | 3
6 | C/C(Nc1cccc(F)c1)=C(/C#N)C(N)=O | 3
7 | CC1=C(C(=O)OCC(C)C)C(c2cc3c(cc2Br)OCO3)NC(=O)N1C (centres undefined) | 0
8 | COc1ccccc1N(CC(=O)NCc1ccccc1)S(C)(=O)=O | 0
9 | Cc1cc(N2C(=O)C3C4C=CC(C4)C3C2=O)ccc1Br (centres undefined) | 0
10 | O=C(CP(=O)(CO)CO)c1ccc(Cl)cc1 | 0
11 | O=C(c1cccs1)N1CCc2ccccc21 | 0
12 | Oc1ccc2[nH]cnc2c1CN1CCCCC1 | 0
13 | COC(=O)Cn1c(C)nc2c(sc3nc(C)cc(C)c32)c1=O | 3
14 | Nn1c(SCC(=O)Nc2ccccc2)nnc1-c1cccnc1 | 0
15 | Cc1cc2ncc(-c3ccc(Cl)cc3)c(N)n2n1 | 0
16 | O=S(=O)(c1cccc(-c2nnco2)c1)N1CCCC1 | 0
17 | CCC(=O)Oc1ccc(/C(CC)=C(\CC)c2ccc(OC(=O)CC)cc2)cc1 | 0
18 | CC(C)[C@H](NC(=O)OC(C)(C)C)c1nnc(SCC(=O)Nc2ccc(Br)cc2)o1 | 0
19 | CCn1c(=N)n(CC(O)COc2cccc(C)c2)c2ccccc21 (centres undefined) | 4
20 | COc1ccc(-c2nc(SC)n(S(=O)(=O)c3ccccc3)n2)cc1 | 0

Row | Structure (SMILES) | inhibition [%]
21 | Cc1cc(Cl)ccc1OCC(=O)Nn1c(C)ccc1C | 0
22 | O=C1C2CC=C(Cl)CC2C(=O)N1CNc1ccccn1 (centres undefined) | 0
23 | Cc1ccc(NC(=O)CSc2nnc(CCCCCNC(=O)OC(C)(C)C)o2)c(C)c1 | 6
24 | O=C(Cc1c(F)cccc1Cl)Nc1ccncc1 | 6
25 | CCN(CC)S(=O)(=O)c1ccc2oc(C(=O)O)c(C)c2c1 | 0
26 | CC1CCCCC1NC(=O)Cn1ncc2ccccc21 (centres undefined) | 0
27 | CCN1CCN(c2c(Cl)cccc2NC(=O)c2ccco2)CC1 | 9
28 | c1coc(-c2nnc(NC3=NCCC3)o2)c1 | 0
29 | FC(F)Sc1nnc(-c2cccs2)n1-c1ccccc1 | 0
30 | Cc1[nH]c(=O)[nH]c(=O)c1S(=O)(=O)N1CCN(c2cccc(Cl)c2)CC1 | 1
31 | CC(=O)Nc1ccc(Cl)cc1C(=O)O | 2
32 | Cc1ccc2c(c1)CCCN2C(=O)c1ccc2c(c1)OCO2 | 0
33 | CCn1cc(SCC(=O)Nc2cc(C)on2)c2ccccc21 | 0
34 | COc1ccc(C(=O)Nc2ccc(C)cn2)c(OC)c1 | 0
35 | CCCC(=O)Nc1ncnc2c1ncn2[C@@H]1O[C@@H]2COP(=O)(O)O[C@H]2[C@H]1OC(=O)CCC | 0
36 | CCc1ccc(C2CC(c3ccccc3)n3ncnc3N2)cc1 (centres undefined) | 0
37 | CS(=O)(=O)N(CC(=O)NCc1ccccn1)c1ccc2c(c1)OCCO2 | 0
38 | CCCCCC1CC(CC#CCN2CCOCC2)C(=O)O1 (centres undefined) | 7
39 | O=C(CCCC(=O)OCC(=O)NC1CCCC1)Nc1ccccn1 | 4
